The whole screen tested about 63,000 compounds, of which about 1,100 (1.7%) were called active. This is one part of a sample in which actives are shown more often than they occur. Potency and affinity values are given separately. A number with no mark means an inactive call.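 How the source made its calls: active means compounds whose percent cytotoxicity in the single-dose primary screen, scaled between solvent and toxic-drug controls, exceeds 50; inactive means the rest.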

The assay in a line: viability loss of HPDE-C7K cells – cell-based, fluorescence, HTS, primary screen (AID 431).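 Further: 0% = DMSO solvent wells and 100% = doxorubicin-treated wells.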 Conditions: HPDE-C7K KRASV12 cells, Alamar Blue viability, 48 h; at 10 µM; stronger effect = higher value. (The colour change of resazurin is a common sign of viable cells or microbes.)
With `CCc1ccc2oc(-c3cc(N)ccc3O)nc2c1`, the cytotoxicity was 7.1%.
With `CCN(CC)CCCOc1nc(C)nc2c1oc1ccccc12`, the cytotoxicity was 9.8%.
On to `Cc1ccc(C2CC(=O)c3cnc(N4CCN(c5ccccc5)CC4)nc3C2)cc1` (stereo not given), for which the cytotoxicity is 17.2%.
As to `Cc1ccc2c(CC(=O)NCc3ccco3)coc2c1C`, the cytotoxicity was 73.2% (active).
For `O=S(=O)(Nc1cccc2ncccc12)c1cccs1` the value was 25.3%.
`Cc1ccc(S(=O)(=O)N(C)Cc2nc(-c3ccc(Br)cc3)no2)cc1`: the cytotoxicity is -5%.
For the compound `O=C(O)CCN(CCC(=O)O)S(=O)(=O)c1ccccc1`, the cytotoxicity is -5.5%.
Take `COC(=O)c1ccccc1NC(=O)CN1CCC(n2nnc3cc(C)ccc32)CC1`: the cytotoxicity is 7.1%.
Turning to `CCSC1=N/C(=C\c2ccc3c(c2)OCO3)C(=O)S1`, the cytotoxicity is 40.9%.
With `Oc1ccc2c(c1)oc1cc(O)ccc12`, the cytotoxicity is 57% (active).
For `CCOC(=O)N1CCN(C(=O)c2ccc3c(c2)sc2nc(-c4ccc(OC)cc4)cn23)CC1` the value was 19%.
Consider `FC(F)(F)c1cc(-c2ccco2)nc(-n2cnc3ccccc32)n1`, for which the cytotoxicity was 41.5%.
For the compound `Cc1cc(/C=N\O)c(C)n1-c1ccncc1`, the cytotoxicity is 3.4%.
In the case of `CC(C)(C)NC(=O)Cn1c(SCC(=O)N2CCCCCC2)nc2ccccc21`, the cytotoxicity was -0.2%.
For `N#C/C(=C\c1ccc(O)c(O)c1)C(=O)NCCCc1ccccc1` the value was 54.7% (active); for `CCOC(=O)c1sc(Nc2nc3c(OC)cccc3s2)nc1C`, 79.9% (active); for `COCCN(CCOC)S(=O)(=O)c1ccc(C(=O)Nc2nnc(C)o2)cc1`, -7.3%.
The value for `S=c1[nH]c2ncccc2o1` was 21.2%; that for `CCOC(=O)c1ccc(NC(=O)CCc2nc(-c3cccc(C)c3)no2)cc1` was 1%.
Turning to `C=CCOC(=O)C1=C(C)Nc2nnnn2C1c1cccc(OC)c1OC` (stereo not given), the cytotoxicity was 1.2%.
The value for `COn1cnnc1-c1ccccc1` was -14.1%.
As for `c1coc(-c2nc3nc4ccccc4n3nc2-c2ccco2)c1`, the cytotoxicity is 67.4% (active).
On to `Cn1c(C(=O)NCCc2c[nH]c3ccccc23)cc2sccc21`, for which the cytotoxicity was 6.9%.
As for `CCOc1ccc2[nH]c3c(N4CCN(c5ccccn5)CC4)ncnc3c2c1`, the cytotoxicity is 77.1% (active).
For the compound `COC(=O)c1ccc(Oc2cc(C)nc(-n3nc(C)cc3C)n2)cc1`, the cytotoxicity was 32.6%.
Turning to `Cn1c(SCC(=O)c2ccc3c(c2)OCO3)nnc1-c1ccccn1`, the cytotoxicity was 3.1%.
For the compound `N#Cc1c(NCCO)nc(NCc2ccccc2)c2c1CCN(Cc1ccccc1)C2`, the cytotoxicity was 40.8%.
On to `COc1ccccc1N1CCN(CC(O)COc2cccc3ccccc23)CC1` (stereo not given), for which the cytotoxicity is 51.3% (active).
Take `CN1CCN(C(=O)c2cc3c(n(-c4ccccc4)c2=O)CC(C)(C)CC3=O)CC1`: the cytotoxicity is -5%.
In the case of `O=C(NCCc1cn2ccccc2n1)c1ccc(Br)o1`, the cytotoxicity was -1.7%.
As for `O=c1c2c3nc4ccccc4nc3n(/N=C/c3ccco3)c2ncn1CCC1=CCCCC1`, the cytotoxicity is 30%.
The value for `COC(=O)c1cccc(NC(=O)CSc2nnc(COc3ccccc3)n2C)c1` was 8.3%; that for `CCOC(=O)c1nc(-c2ccc3c(c2)OCO3)[nH]c1C` was 5.4%.
With `COc1cc2c(C#N)c(N3CCN(c4ccccc4OC)CC3)nc(N)c2c(N)n1`, the cytotoxicity was 57.2% (active).
Take `O=C(CS(=O)(=O)c1ccccc1)N1CCCCCC1`: the cytotoxicity is -9.5%.
For the compound `Cc1nc(SCc2c(F)cccc2Cl)c2c(=O)n(C)c(=O)n(C)c2n1`, the cytotoxicity is -12.8%.
On to `CCCOC(=O)CSC1=C(C#N)C(c2ccc3c(c2)OCO3)CC(=O)N1` (stereo not given), for which the cytotoxicity was 61.7% (active).
In the case of `Cc1ccc(-c2cc(-c3cccc(F)c3)n[nH]2)c(O)c1`, the cytotoxicity was 10.8%.
As for `c1ccc(CN2CCN(c3nc4ccccc4n4cnnc34)CC2)cc1`, the cytotoxicity was 1.8%.
The value for `O=c1[nH]c(C(F)(F)F)nc2ccccc12` was -18.7%; that for `O=C(Nc1ccc(N2CCOCC2)cc1)Nc1ccc2nc(-c3ccco3)c(-c3ccco3)nc2c1` was 80.3% (active).
With `c1csc(CSc2nc3ccccc3s2)c1`, the cytotoxicity is -17.1%.
`Cc1cccc(S(=O)(=O)c2c(N)n(/N=C/c3cccnc3)c3nc4ccccc4nc23)c1`: the cytotoxicity was 23.4%.
As for `Cc1n[nH]c(C)c1Cc1ccc(C(=O)O)cc1`, the cytotoxicity was -13.2%.
For the compound `CCOC(=O)CSC1=C(C#N)C(c2ccco2)C(C(=O)OCc2ccccc2)=C(C)N1` (stereo not given), the cytotoxicity is 61% (active).
The value for `COc1ccc(C2CC(=O)c3cnc(N4CCN(Cc5ccccc5)CC4)nc3C2)cc1` (stereo not given) was 4.1%; that for `COc1cccc(OC)c1-c1nn2c(-c3cc(-c4ccccc4)n[nH]3)nnc2s1` was 58.4% (active); that for `COc1ccc(-n2nnc3c(=O)n(CC(=O)NCC4CCCO4)cnc32)cc1` (stereo not given) was -5%.
For the compound `COc1cc2c(C(=O)N3CCN(Cc4ccc5c(c4)OCO5)CC3)cn(C)c(=O)c2cc1OC`, the cytotoxicity was -9%.
As for `COC(=O)c1ccc(C)c(NC(=O)CN(c2ccc3c(c2)OCO3)S(C)(=O)=O)c1`, the cytotoxicity was -3.2%.
For `CCCOc1ccccc1C1CC(=O)NC2=C1C(=O)CCC2` (stereo not given) the value was 36.3%; for `CCN(CC)CCOc1nc(C)nc2c1oc1ccccc12`, -1.3%.
For the compound `O=S(=O)(NCc1cccs1)c1cccc2cccnc12`, the cytotoxicity was 6.5%.
`N#Cc1nc(-c2cccs2)oc1NCc1ccccc1`: the cytotoxicity was 3.2%.
The value for `O=C(Nc1ccccn1)c1ccc2ccccc2n1` was -3.6%; that for `Fc1cccc(Cl)c1Cn1nnc(-c2ccc3c(c2)OCO3)n1` was -3.6%; that for `Cc1sc2nc(SCC(=O)c3cc(C)n(CC4CCCO4)c3C)n(C(C)C)c(=O)c2c1C` (stereo not given) was 22.2%.
`CCOC(=O)c1sc2nc(NC(=O)C3CCCCC3)sc2c1C`: the cytotoxicity was 68.2% (active).
The value for `CCCCCC(=O)N1CCN(c2ccc(C(C)=O)cc2F)CC1` was 0.9%; that for `COc1nc(Nc2cccc(C(F)(F)F)c2)nc(OC)n1` was 4.6%; that for `O=C(O)c1ccc(CS(=O)(=O)c2cccc(C(F)(F)F)c2)o1` was 0.8%.
Consider `CC(=O)Oc1ccc(N2C(=O)CCC2=O)cc1`, for which the cytotoxicity is -3.8%.
`C/C=C/COC(=O)c1[nH]c2c(c1C)C(=O)CC(c1ccco1)C2` (stereo not given): the cytotoxicity was 69.1% (active).
Regarding `CN=C(Nc1cc(C)nn1CCC#N)c1ccccc1F`, the cytotoxicity is 4.4%.
In the case of `Cc1cccc(NC(=O)c2oc3c(c2C)C(=O)CC(C)(C)C3)n1`, the cytotoxicity is -12.7%.
Take `O=S(=O)(Nc1ncnc2sc3c(c12)CCC3)c1ccc(Cl)s1`: the cytotoxicity is 50.7% (active).
Take `COC(=O)c1[nH]c2c(c1C)C(=O)CC(c1ccc(C)cc1)C2` (stereo not given): the cytotoxicity is -3.1%.
For `COC(=O)CCC(=O)Oc1ccc(OC(=O)CCC(=O)OC)cc1`, the cytotoxicity is 18.3%.
As for `COc1ccc(-c2cc(C(F)F)n3ncc(C(=O)N4CCN(C(=O)c5ccco5)CC4)c3n2)cc1`, the cytotoxicity was 5.6%.
On to `N=c1c2c(-c3ccccc3)c(-c3ccccc3)oc2ncn1CCCN1CCOCC1`, for which the cytotoxicity was 55.5% (active).
Take `Cc1cc(N2C(=O)C(=O)/C(=C(/O)c3ccc(F)cc3)C2c2ccc(F)cc2)no1` (stereo not given): the cytotoxicity is 16.6%.
As to `COc1cc(O)c(NC(C)=O)c2nonc12`, the cytotoxicity is 1.5%.
With `CCOC(=O)c1c(C)oc2c1c(C=NC1CCS(=O)(=O)C1)c(O)c1ccccc12` (stereo not given), the cytotoxicity is 23.8%.
Take `Cc1ccccc1NC(=O)N1CCCC(c2nc(-c3ccc(C(C)C)cc3)no2)C1` (stereo not given): the cytotoxicity was 28.5%.
On to `Cc1nn2c(N3CCOCC3)c3c(nc2c1-c1ccccc1)CCCC3`, for which the cytotoxicity is 8.5%.
With `COc1ccccc1-n1cnc2cc(NC(C)=O)ccc21`, the cytotoxicity was -14.9%.
As for `O=C1c2[nH]nc(-c3ccccc3O)c2C(c2cccc(Cl)c2)N1CC1CCCO1` (stereo not given), the cytotoxicity was 38.2%.
`O=C(Nc1ccc(N2CCN(C(=O)c3ccccc3)CC2)c(Cl)c1)c1ccco1`: the cytotoxicity was -11%.
The value for `COc1cccc(C2=CC(c3cccc(OC)c3OC(F)F)n3nnnc3N2)c1` (stereo not given) was -13.8%.
Consider `CCOC(=O)C1=C(CSc2nc3c(cc2C#N)CN(C)CC3)OC(N)=C(C#N)C1c1ccccc1` (stereo not given), for which the cytotoxicity was 14.3%.
Take `CCOC(=O)N1CCN(c2c(-c3ccccc3)c3cc(Cl)ccc3[nH]c2=O)CC1`: the cytotoxicity was -2.7%.
For the compound `O=C(COc1cc(=O)n2c(n1)SCCC2)c1ccccc1`, the cytotoxicity is -1.2%.
As to `COC(=O)CC1Oc2ccccc2N(Cc2ccc(C)cc2)C1=O` (stereo not given), the cytotoxicity is 1.3%.
For `CCNc1ccc2c(Cl)cc(=O)oc2c1` the value was 6.3%; for `COc1ccccc1NC(=O)N(CCN(C)C)Cc1cc2cc(C)ccc2[nH]c1=O`, 19.6%.
For `Cc1cc(C)nc(SCc2nnc(SCC(=O)N3CCOCC3)o2)n1` the value was 4.2%.
As for `O=C(O)C1C2C=CC3(CN(Cc4ccccn4)C(=O)C13)O2` (stereo not given), the cytotoxicity was 76.1% (active).
For `COC(=O)c1cc(=O)n(Cc2ccco2)c(=Nc2ccc(F)c(Cl)c2)s1` the value was 26.9%; for `CC(C)NC(=O)CN(C(=O)CCC(=O)Nc1ccccn1)c1ccc(F)c(Cl)c1`, 2.5%.
Regarding `CCCCC(=O)Nc1nc(C)c(C(C)=O)s1`, the cytotoxicity was -0.2%.
With `CCOc1cc(N2CCOCC2)c(OCC)cc1NC(=O)CN1CCc2ccccc2C1`, the cytotoxicity was 9.3%.
Consider `COc1ccc(-n2ccnc2SCC(=O)NCc2ccc3c(c2)OCO3)cc1`, for which the cytotoxicity is 3.4%.
Regarding `Cc1ccc(Cl)c(Nc2ccccc2C(=O)O)c1Cl`, the cytotoxicity was 67.9% (active).
As to `COc1ccc(N2CCN(Cc3nc(N)nc(Nc4ccc(C)c(Cl)c4)n3)CC2)cc1`, the cytotoxicity was 19.1%.
The value for `Nc1c(S(=O)(=O)c2cccs2)c2nc3ccccc3nc2n1Cc1cccs1` was -15.3%.

(Values after PubChem BioAssay AID431 (Sanford-Burnham Center for Chemical Genomics, 2006).)
